Experimental data taken from PubChem BioAssay AID1851 (National Center for Advancing Translational Sciences (NCATS), 2009).
Out of some 16,000 compounds screened, about 5,800 (36%) were called active. Not shown: some 23% with an inconclusive outcome. The list shows a part of the results. A number with no mark means an inactive call. Calls follow the shape of the dose curve; as a rule, active = well fitted curve in the direction sought with a large enough effect; inconclusive = small, poorly fitted or top-dose-only effect, or effect the other way; inactive = no such curve, though single readings can be large or run the other way.

What follows are compounds tested against Cytochrome P450 2C19 (Homo sapiens) (UniProt P33261) (assay: Cytochrome panel assay with activity outcomes). Conditions: recombinant CYP, pro-luciferin dealkylation, luminescence, p450-cyp2c19; series mostly up to 57.1 µM; activity, negative = inhibition: at the top concentration.
Cytochrome P450 2C19 (Homo sapiens), sequence (P33261 whole entry, looked up): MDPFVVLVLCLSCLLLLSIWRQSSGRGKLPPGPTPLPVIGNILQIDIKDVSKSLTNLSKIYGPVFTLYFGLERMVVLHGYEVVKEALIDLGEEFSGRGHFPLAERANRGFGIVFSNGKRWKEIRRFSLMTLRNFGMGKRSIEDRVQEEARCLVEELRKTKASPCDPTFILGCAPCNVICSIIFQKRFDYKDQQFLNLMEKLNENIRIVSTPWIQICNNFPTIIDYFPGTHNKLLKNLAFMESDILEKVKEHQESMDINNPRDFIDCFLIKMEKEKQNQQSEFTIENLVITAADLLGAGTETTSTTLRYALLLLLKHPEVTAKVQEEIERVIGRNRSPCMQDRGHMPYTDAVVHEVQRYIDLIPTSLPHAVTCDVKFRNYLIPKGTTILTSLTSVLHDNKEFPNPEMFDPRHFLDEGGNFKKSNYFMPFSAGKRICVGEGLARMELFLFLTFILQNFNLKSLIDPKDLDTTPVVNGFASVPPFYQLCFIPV
% is scaled to controls: 0 for no effect and ±100 for the full control effect.

Row | SMILES | AC50 | activity, negative = inhibition
1 | Nc1ccc(S(=O)(=O)NCCS(=O)(=O)O)cc1 | – | 22.1% [at 11.4 µM]
2 | [Cu].[O-]/N=C1/C(=[OH+])Nc2ccccc21.[O-]Nc1c(O)[nH]c2ccccc12 | – | 2.58% [at 11.4 µM]
3 | O=C(c1cnccn1)N1CCC2(CC1)CN(c1ccncc1)C2 | – | -38%
4 | COc1ccc(NC(=O)N2CC3(CCN(C(=O)c4cnccn4)CC3)C2)cc1 | – | 0.386%
5 | CCCCCC1=C2CNC(Cc3ccccc3)(C(=O)OC)C=C2C(C)C1=O (stereo unspecified) | 6.31 µM (active) | –
6 | O=C1[C@H]2[C@H]3[C@H](O)[C@H](O)C/C(=N/OC[C@@H](O)COCc4ccco4)[C@H]3CC[C@@H]2C(=O)N1C[C@@H]1CCCO1 | – | -12.6% [at 11.4 µM]
7 | CCCCNC(=O)NC1C(NC(=O)NCCCC)N(C)C(=O)N1C (stereo unspecified) | – | -13.7%
8 | CC(C)NCC[C@@H](O)c1cc2ccccc2o1 | – | 31.3% [at 11.4 µM]
9 | O=C(O)c1nn(-c2ccccc2-c2n[nH]c(=O)[nH]c2=O)c(=O)[nH]c1=O | – | 20.9% [at 11.4 µM]
10 | O=C(COc1ccc(/C=N/NC(=O)c2ccccc2)cc1)Nc1ccc([N+](=O)[O-])cc1 | – | 47%
11 | COc1ccc(-n2nnnc2SCC(=O)Nc2ccccc2)cc1 | 3.98 µM (active) | –
12 | O=C(C(NS(=O)(=O)c1cccs1)c1ccccc1)N1CCN(c2ccccc2)CC1 (stereo unspecified) | 1.41 µM (active) | –
13 | Cc1ccc(/C=C/C(=O)NC(=S)Nc2ccccc2C(=O)NC2CCCCC2)cc1 | 14.1 µM (active) | –
14 | O=C(Nc1ccccc1)c1ccccc1CC[N+](=O)[O-] | 17.8 µM (active) | –
15 | Cc1cccc(CNc2ncncc2-c2ccccc2Cl)c1 | 1 µM (active) | –
16 | COc1ccc(CNc2ccnc(-c3cccc(NS(C)(=O)=O)c3)n2)c(OC)c1 | 15.8 µM (active) | –
17 | CO[C@H]1COC(=O)[C@H](C)NC(=O)C/C=C\[C@@H](C)[C@@H](NS(=O)(=O)c2ccc(C)cc2)COC(=O)[C@H](OCc2ccccc2)/C=C\[C@@H]1C | – | 6.49% [at 11.4 µM]
18 | Cc1ccc(S(=O)(=O)N2CCN(S(C)(=O)=O)C2)cc1 | 11.2 µM (active) | –
19 | COc1cccc(/C=c2/s/c(=C(\C#N)C(=O)N3CCOCC3)n(-c3ccccc3)c2=O)c1 | – | -26%
20 | COc1ccc(Oc2ncc3nc(CCc4ccccc4)c(=O)n(C)c3n2)cc1 | 10 µM (active) | –
21 | Cc1ccc(C(C(=O)NC2CCCCC2)N2CCN(C(=O)c3ccco3)CC2)cc1 (stereo unspecified) | 8.91 µM (active) | –

Row | SMILES | AC50 | activity, negative = inhibition
22 | Cc1ccc(C(=O)CNc2nc3c(c(=O)[nH]c(=O)n3C)n2Cc2ccccc2)cc1 | 5.62 µM (active) | –
23 | O=C(c1cnccn1)N1CCC[C@@]2(CCN(Cc3ccncc3)C2)C1 | 10 µM (active) | –
24 | NC(=O)c1cccc(N)c1 | – | -27.6%
25 | CON1C(=O)C(=O)N(OC)C(C)(C)C1C (stereo unspecified) | inactive | –
26 | COc1cccc(-c2cncnc2N(C)Cc2ccco2)c1 | 7.94 µM (active) | –
27 | CCCNC(=O)OC[C@@H]1O[C@H](CCO/N=C(\C)CCN2CCCCc3nc(C)c(C)cc32)C=C[C@@H]1Oc1ccc(OC)cc1 | – | -12.9% [at 11.4 µM]
28 | O=C1CC(=Nc2ccccc2)NN1c1ccccc1 | 5.62 µM (active) | –
29 | CCOC(=O)c1c(C)nc2c(c1-c1ccccc1)C(=O)CC(C)(C)C2 | 7.08 µM (active) | –
30 | c1ccc2sc(SCN(C3CCCCC3)C3CCCCC3)nc2c1 | – | -38.6% [at 11.4 µM]
31 | CCOC(=O)c1cnc2ccc(C)cc2c1Sc1ccccc1C(=O)OC | 1.26 µM (active) | –
32 | COc1cccc([C@@H]2Oc3ccc(OC)cc3/C(=N/OC[C@@H](C)[C@H](OCc3ccccc3)C(C)C)[C@@H]2O)c1 | 2 µM (active) | –
33 | COCCNc1ncnc2ccc(-c3ccccc3C(F)(F)F)cc12 | 6.31 µM (active) | –
34 | COc1ccccc1OCC(=O)N/N=C1/SCC(=O)N1Cc1ccccc1 | 14.1 µM (active) | –
35 | C#CCCCO/N=C1/[C@H]2O[C@@H]2[C@@H](O)[C@H]2[C@H]1CCn1c(=O)n(C)c(=O)n12 | – | -3.85% [at 11.4 µM]
36 | Nc1ccc(C(=O)NCC(=O)O)cc1 | – | 5.57% [at 25.6 µM]
37 | CCOCc1cnc(C)nc1NCC(=O)c1c(C)[nH]c2ccccc12 | – | -18.2%
38 | O=C1CCCC2=C1C(c1ccc(OS(=O)(=O)c3ccc(Cl)cc3)cc1)C1=C(CCCC1=O)O2 | 3.98 µM (active) | –
39 | Cn1c(=O)c(-c2ccc(F)cc2)nc2cncnc21 | – | -7.45%
40 | COc1cc2c(cc1OC)C(C(=O)N1CCOCC1)C(c1cccs1)N(C)C2=O (stereo unspecified) | – | 9.22%
41 | O=[N+]([O-])c1cccc(-c2nc(-c3ccccc3)c(-c3cccs3)[nH]2)c1 | 2.51 µM (active) | –
42 | OCCn1cnc2c(SCc3ccccc3)ncnc21 | – | 12.6% [at 11.4 µM]

Row | SMILES | AC50 | activity, negative = inhibition
43 | Cc1cccc(C)c1NC(=O)CS(=O)CC(=O)NCCCc1ccccc1 (stereo unspecified) | – | -22.3%
44 | COc1cccc(-c2ccc3ncnc(NCc4cccnc4)c3c2)c1 | 0.0126 µM (active) | –
45 | CN1CCN(c2ccncc2S(=O)(=O)N2CCN(C)CC2)CC1 | – | 15.7% [at 11.4 µM]
46 | O=C(O)CCC(=O)c1ccc2ccc3cccc4ccc1c2c34 | – | 25.1% [at 11.4 µM]
47 | CS(=O)(=O)N1CCC2(CC1)CN(C(=O)Nc1ccccc1)C2 | – | -10.9%
48 | COc1cccc(-c2ccc3ncnc(NC4CCNCC4)c3c2)c1 | 6.31 µM (active) | –
49 | CC(C)COCC1CC2(CC(C)(c3csc(N)n3)OC2=O)C(=O)O1 (stereo unspecified) | 15.8 µM (active) | –
50 | N=C(N)SCCc1ccncc1 | – | 9% [at 11.4 µM]
51 | COC(=O)N1CCC[C@@]2(CCN(c3ncccn3)C2)C1 | – | 3.42%
52 | CC(C)CO/N=C1/[C@H]2O[C@@H]2[C@@H](O)[C@H]2[C@H]1CCn1c(=O)n(C)c(=O)n12 | – | -6.23% [at 11.4 µM]
53 | O=C(c1coc(=O)c2ccccc12)N1CCN(Cc2ccccc2)CC1 | 2.24 µM (active) | –
54 | Cn1c2c(c(=O)n(C)c1=O)[C@@H]1c3c(ccc4ccccc34)OC[C@@H]1CO2 | 14.1 µM (active) | –
55 | Nc1nnc(C(c2ccccc2)c2ccccc2)s1 | 22.4 µM (active) | –
56 | COCCn1c(=O)cnc2cnc(Nc3cccc(OC)c3)nc21 | – | -17.7%
57 | CC(Sc1nnc(Cc2cccs2)n1C1CCCCC1)C(N)=O (stereo unspecified) | 39.8 µM (active) | –
58 | COc1cc(S(C)=O)ccc1-c1nc2ncccc2[nH]1 (stereo unspecified) | – | 18.6% [at 25.6 µM]
59 | O=C(O)C[C@H]1OCC=C2C[N@@+]3([O-])CC[C@]45c6ccccc6N[C@@H]4[C@@H]1[C@H]2C[C@H]53 | – | 13.9% [at 11.4 µM]
60 | COC(=O)c1sccc1NC(=O)CSc1cc(Cl)ccc1Cl | 2.82 µM (active) | –
61 | COc1ccc2c(c1)nc(SCC(=O)c1ccc(Br)s1)n2C | 0.398 µM (active) | –
